From PubChem BioAssay
LASV entry inh: blocks Lassa virus binding to or entry into cells; Lassa virus pseudotype entry inhibition, cell reporter; Potency, µM (doses to about 37.9 µM), actives largely listed as inhibitors; hit rate 1.2% among 300,000; calls by dose curve; tested in HEK293 cells; also: nearly all actives have a fitted effect of over 50% in size
Vaccinia Venus: vaccinia inhibition (Venus reporter). Vaccinia virus Venus reporter expression, fluorescence. Potency, µM (series often up to 36.5 µM), usual class: inhibitors. hit rate 0.46% among 330,000. AID 720580; calls by dose curve; tested in A549 cells; also: nearly all actives have a fitted effect of over 30% in size
MARV entry inh: blocks Marburg virus binding to or entry into cells. Marburg virus pseudotyped entry inhibition, cell reporter. Potency, µM (top dose mostly 37.8 µM), usual class: inhibitors. hit rate 1.8% among 300,000; calls by dose curve; tested in HEK293 cells
HCMV inh: blocks human cytomegalovirus replication; HFF cells, HCMV-luciferase reporter, 72 h; active compounds read low; activity change, negative = inhibition, % at 57.5 µM; hit rate 4.5% among 410,000; in the data active = activity change below about -60%; inconclusive = no clear call, values can overlap the other calls; inactive = above about -39%
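Luciferase read-out from HCMV-luciferase-infected HFFs (MOI 1 PFU/cell) 72 h post infection at 37C; compounds added after 16 h cell attachment; activity normalized between buffer-only basal and Salinomycin (10uM) inhibitor controls.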
HCV inh: blocks hepatitis C virus; Huh7.5.1 HCVcc-Cre infection, luciferase reporter, 44 h; Potency, µM (series often up to 41.8 µM), most hits filed as inhibitors; hit rate 3.4% among 340,000; AID 651820; active = well fitted inhibition curve with a large enough effect; inconclusive = small, poorly fitted or top-dose-only effect, or another doubt; inactive = no such curve, though single readings can be large or run the other way
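After 44 h co-culture of compound, cells and HCVcc-Cre (~0.5 moi), substrate is added for 15 min at room temperature and luciferase measured over 15 sec. Cells were seeded at 1,000/well and pre-cultured 4 h.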
Vaccinia mCherry: vaccinia inhibition (mCherry reporter); Vaccinia virus mCherry reporter infection, fluorescence; Potency, µM (highest dose often 36.5 µM), actives largely listed as inhibitors; hit rate 0.63% among 310,000; AID 720579; calls by dose curve; tested in A549 cells; also: nearly all actives have a fitted effect of over 35% in size
Of the large screens only hits and unclear results are named; the others gave an inactive call. A selection: hits, their analogues and other compounds. The true share with any hit is near 7.8%.

CCSc1ncnc2sc3c(c12)CCC3	HCV inh 25.1µM (no result: Vaccinia Venus, Vaccinia mCherry)
Cc1cc(C)c(C#N)c(SCc2ccccc2[N+](=O)[O-])n1	HCMV inh -96.9
CCc1ccc(-n2c(SCC(=O)c3ccc4c(c3)NC(=O)CO4)nc3ccccc3c2=O)cc1	LASV entry inh inconclusive, HCV inh inconclusive
CCOc1ccccc1NC(=O)Cn1c(=O)n(CC(=O)NCc2ccccc2Cl)c(=O)c2sccc21	MARV entry inh inconclusive (no result: HCV inh)
Cc1cccc(NC(=O)c2ccc3nc(CCc4ccccc4)oc3c2)c1C	none (no result: MARV entry inh, HCV inh)
Nc1ccc(C=O)cc1	none (no result: LASV entry inh, MARV entry inh, HCMV inh, HCV inh)
Nc1nc(Nc2ccc(Cl)cc2)nc2ccccc12	LASV entry inh inconclusive, Vaccinia Venus inconclusive, MARV entry inh inconclusive, Vaccinia mCherry inconclusive
CC1CCC(NC(=O)c2ccc3c(c2)OCO3)CC1 (stereo not drawn)	LASV entry inh 3.55µM, MARV entry inh inconclusive
N#CC(C#N)=C1C=CC=CN1/C(=C\c1ccco1)C(=O)c1ccc(Cl)cc1	LASV entry inh inconclusive, Vaccinia Venus 28.2µM, MARV entry inh inconclusive, HCMV inh -97.2, HCV inh inconclusive, Vaccinia mCherry inconclusive
COc1ccc(C(C(=O)NC2CCCC2)N(C(=O)c2snc(-c3ccc(F)cc3)c2N)c2ccccc2)cc1 (stereo not drawn)	none (no result: Vaccinia Venus, Vaccinia mCherry)
c1cc2c(cc1CCNC1C3CC4CC(C3)CC1C4)OCO2 (stereo not drawn)	MARV entry inh inconclusive, HCV inh inconclusive (no result: Vaccinia Venus, Vaccinia mCherry)
COc1ccc(N(C(=O)c2snc(C(N)=O)c2N)C(C(=O)NC2CCCC2)c2ccc(F)cc2)c(OC)c1 (stereo not drawn)	MARV entry inh inconclusive, HCV inh 11.2µM
O=C1COc2ccc(C(=O)CSc3nc4ccccc4c(=O)n3-c3ccc(Cl)c(Cl)c3)cc2N1	MARV entry inh inconclusive, HCMV inh -80.8
Cc1cccc(C(=O)N[C@H]2CC[C@@H](n3cc(C(=O)N4CCCC4)nn3)CC2)c1	none (no result: LASV entry inh, MARV entry inh, HCMV inh, HCV inh)
CC(C)(C)C1CCc2c(sc(NC(=O)c3ccc(Cl)cc3)c2C(=O)NCc2ccco2)C1 (stereo not drawn)	none (no result: HCV inh)
COc1ccc(C(C(=O)NC2CCCCC2)N(C(=O)c2snc(C(N)=O)c2N)c2ccc(OC)cc2OC)cc1 (stereo not drawn)	LASV entry inh inconclusive, MARV entry inh inconclusive, HCMV inh inconclusive, HCV inh 8.91µM
COc1ccc(CNC(=O)c2sc(=O)n(Cc3cc(Cl)ccc3OC)c2C)cc1	HCMV inh inconclusive (no result: LASV entry inh, MARV entry inh, HCV inh)
NS(=O)(=O)c1ccc(Sc2nc3ccccc3s2)c([N+](=O)[O-])c1	Vaccinia Venus inconclusive, MARV entry inh inconclusive, HCV inh 22.4µM, Vaccinia mCherry inconclusive
O=C(/C=C/c1ccccc1)N[C@H]1CC[C@@]23CCCN2C(=O)CCC[C@H]3[C@H]1Cc1ccccc1	none (no result: LASV entry inh, Vaccinia Venus, MARV entry inh, HCV inh, Vaccinia mCherry)
Nc1nc(Nc2ccccc2)nc2ccccc12	LASV entry inh inconclusive, MARV entry inh inconclusive
COc1ccc2c(c1)[C@@H](NC(=O)c1c(C)noc1C)[C@H](C)[C@@H](c1ccccc1)N2Cc1cccc(F)c1	none (no result: LASV entry inh, Vaccinia Venus, MARV entry inh, HCV inh, Vaccinia mCherry)
COc1ccccc1Cc1nc2ccccc2nc1SCC(=O)NCc1ccc(F)cc1	HCMV inh inconclusive (no result: MARV entry inh, HCV inh)
Oc1cccc(Nc2nccc3[nH]c(-c4cccc(OC(F)(F)F)c4)nc23)c1	none (no result: LASV entry inh, Vaccinia Venus, MARV entry inh, HCV inh, Vaccinia mCherry)
COc1ccc2c(C)c(CCC(=O)NCCc3ccc(Cl)cc3)c(=O)oc2c1	none (no result: HCV inh)
CCNc1ncnc2c1nnn2C	none (no result: MARV entry inh, HCV inh)
CN(C)c1ccc(Nc2nc(N)c3ccccc3n2)cc1	LASV entry inh 0.891µM, MARV entry inh 0.631µM, HCV inh inconclusive, Vaccinia mCherry inconclusive
Fc1ccc(CSc2ncnc3sc4c(c23)CCCC4)cc1	HCV inh 11.2µM (no result: Vaccinia Venus, Vaccinia mCherry)
COCCNC(=O)C(c1ccc(C)o1)N(C(=O)c1snc(C(N)=O)c1N)c1ccc(C)cc1 (stereo not drawn)	MARV entry inh inconclusive, HCMV inh inconclusive
Cc1cccc(CNC(=O)c2sc(=O)n(Cc3ccc(S(C)(=O)=O)cc3)c2C)c1	HCMV inh -68.7 (no result: LASV entry inh, MARV entry inh, HCV inh)
Cc1cc(C)c(C#N)c(SCc2nnc(-c3ccccc3)o2)n1	LASV entry inh 1.16µM, MARV entry inh 1.16µM, HCMV inh -93.1, HCV inh inconclusive
COc1ccc(C(C(=O)NC2CCCC2)N(C(=O)c2snc(-c3ccc(F)cc3)c2N)c2cccc(F)c2)cc1 (stereo not drawn)	HCV inh 10µM (no result: Vaccinia Venus, Vaccinia mCherry)
O=C(Nc1ccccc1)Nc1ncc([N+](=O)[O-])s1	LASV entry inh 7.08µM, Vaccinia Venus inconclusive, MARV entry inh inconclusive, HCMV inh -98.2, HCV inh inconclusive, Vaccinia mCherry 10µM
COc1ccc2c(c1)C(n1cccc1)C(=O)N2C (stereo not drawn)	none (no result: LASV entry inh, Vaccinia Venus, MARV entry inh, HCV inh, Vaccinia mCherry)
Oc1ccc(C(=S)N2CCCCC2)cc1Cl	HCMV inh -75.2 (no result: Vaccinia Venus, Vaccinia mCherry)
CN(C)c1ccc(/C=C/c2ccnc3ccc4ccccc4c23)cc1	none (no result: LASV entry inh, MARV entry inh, HCMV inh, HCV inh)
Cc1nc(C)c(C(=O)Nc2ncc([N+](=O)[O-])s2)o1	LASV entry inh 5.62µM, MARV entry inh inconclusive, HCMV inh inconclusive
O=C(Nc1nc(-c2cccnc2)cs1)c1cccc([N+](=O)[O-])c1	HCMV inh inconclusive, HCV inh inconclusive (no result: LASV entry inh)
C=C(C)COc1ccc2c(CC)cc(=O)oc2c1C	MARV entry inh inconclusive, HCV inh 11.2µM
CC1CCC(NCCc2ccc3c(c2)OCO3)CC1 (stereo not drawn)	MARV entry inh 16.4µM, HCV inh inconclusive
Cc1ccc(NC(=O)CSc2nc(=O)n(CCN3CCOCC3)c3c2CCC3)c(C)c1	none (no result: MARV entry inh, HCV inh)
Cc1ccc(C#N)c(SCc2ccccc2[N+](=O)[O-])n1	HCMV inh inconclusive
O=S(=O)(NCC(c1ccco1)N1CCN(c2ccc(F)cc2)CC1)c1ccc2c(c1)OCCO2 (stereo not drawn)	LASV entry inh inconclusive, MARV entry inh inconclusive, HCMV inh -74.8, HCV inh inconclusive, Vaccinia mCherry inconclusive
N#CC(C#N)=C1C=CC=CN1/C(=C\c1ccco1)C(=O)c1ccc(-c2ccccc2)cc1	LASV entry inh inconclusive, MARV entry inh 15.8µM, HCMV inh -101.4, HCV inh inconclusive, Vaccinia mCherry inconclusive
COc1ccc(N(C(=O)c2snc(C(N)=O)c2N)C(C(=O)NCc2ccc(F)cc2)c2ccc(C)o2)c(OC)c1 (stereo not drawn)	LASV entry inh 8.91µM, MARV entry inh 12.6µM, HCMV inh inconclusive, HCV inh inconclusive
CCOc1ccc(C(C(=O)NC2CCCC2)N(C(=O)c2snc(C(N)=O)c2N)c2cccc(O)c2)cc1 (stereo not drawn)	LASV entry inh inconclusive, MARV entry inh inconclusive, HCV inh 12.6µM
Cc1cc(C)c(C#N)c(SCc2nnc(-c3ccccc3[N+](=O)[O-])o2)n1	LASV entry inh inconclusive, MARV entry inh inconclusive, HCMV inh -94.8, HCV inh inconclusive
CCOc1ccc(OCC)c(NC(=O)C(NS(=O)(=O)c2cccs2)c2ccccc2)c1 (stereo not drawn)	none (no result: HCV inh)
O=C(O)c1cnn(-c2nc(-c3cccc([N+](=O)[O-])c3)cs2)c1C(F)(F)F	HCMV inh -93.8 (no result: LASV entry inh, Vaccinia Venus, MARV entry inh, Vaccinia mCherry)
